# According to PubChem BioAssay AID1159580 (chemical genetic matrix, 2015):
# The campaign covered roughly 5,500 compounds. About 2,000 (36%) were called active. Not shown: some 18% with an inconclusive outcome. The list shows a part of the results. Unmarked numbers belong to inactive results. Cut-off read from the data, not from the text of the source: active = normalized growth mostly below about 0.91 (no sharp cut-off); inconclusive = no clear call, values can overlap the other calls; inactive = mostly above about 0.92.
# Assay: chemical genetic growth profiling, strain panel (AID 1159580);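 note: tested at 20 µM; growth read once vehicle control cultures reached saturation at 30 °C; 1 = growth at the plate median or of vehicle wells; lower values mean less growth of the strain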
# Conditions: S. cerevisiae deletion strains, growth OD
# [1] = locus YAL040C, strain CLN3, active compounds read low
# [2] = locus YCL061C, strain MRC1 (second series), active compounds read low
# [3] = locus YDR363W, strain ESC2, active compounds read low
# [4] = locus YER002W, strain NOP16, active compounds read low
# [5] = locus YNL175C, strain NOP13, active compounds read low
# [6] = locus YNL197C, strain WHI3, active compounds read low
# [7] = locus YNL224C, strain SQS1, active compounds read low
# [8] = locus YOR083W, strain WHI5 (second series), active compounds read low
# [9] = locus YPL055C, strain LGE1, active compounds read low
# [10] = locus YPL241C, strain CIN2, active compounds read low
# [11] = locus YMR307W, strain GAS1, active compounds read low
Structure (SMILES),"normalized growth (locus YAL013W, strain DEP1, active compounds read low)",normalized growth [1],normalized growth [2],normalized growth [3],normalized growth [4],"normalized growth (locus YNL153C, strain GIM3, active compounds read low)",normalized growth [5],normalized growth [6],normalized growth [7],normalized growth [8],normalized growth [9],normalized growth [10],"normalized growth (locus YJR075W, strain HOC1, active compounds read low)",normalized growth [11],"normalized growth (locus YDR150W, strain NUM1, active compounds read low)","normalized growth (locus YGR078C, strain PAC10, active compounds read low)","normalized growth (locus YNL128W, strain TEP1, active compounds read low)","normalized growth (locus YNL322C, strain KRE1, active compounds read low)"
N#Cc1c(-c2ccccc2)no[n+]1[O-],0.942,0.674 (active),0.995,1,0.85 (active),0.515 (active),0.774 (active),0.902,0.926,0.253 (active),0.953,1,,,,,,
Cc1ccc(O)c(N=Nc2ccccc2)n1,,0.96,0.934 (active),0.896,1.03,,0.985,0.977,0.993,0.738 (active),0.425 (active),,0.855 (active),0.984,,,,
NC1CCN(c2cccc(Cl)n2)CC1,,1.01,1,1.01,0.991,,0.991,1,1.01,0.991,,1,,1.02,1.01,1.01,1.01,0.984
